Assay results taken from PubChem BioAssay AID1159580 (chemical genetic matrix, 2015).
The whole screen tested about 5,500 compounds, of which about 2,000 (36%) were called active. Another 18% or so got no clear call; they are omitted. Rule as the data show it: active = normalized growth mostly below about 0.91 (no sharp cut-off); inconclusive = no clear call, values can overlap the other calls; inactive = mostly above about 0.92. Some of the results follow.

Test: chemical genetic growth profiling, strain panel (AID 1159580);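 also: tested at 20 µM; growth read once vehicle control cultures reached saturation at 30 °C; 1 = growth at the plate median or of vehicle wells; lower values mean less growth of the strain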
Settings: growth OD

Measured: normalized growth

CN[C@@H]1[C@@H](O[C@H]2O[C@H](CO)[C@@H](N)[C@H](O)[C@H]2O)O[C@H]2C[C@@H](N)[C@H](O[C@H]3[C@H](O)[C@@H](O)[C@H](N)C[C@@H]3N)O[C@@H]2[C@@H]1O
inactive: S. cerevisiae deletion strains, locus YKL009W, strain mrt4, stronger effect = lower value 0.996 | S. cerevisiae deletion strains, locus YKL068W, stronger effect = lower value 1.01 | S. cerevisiae deletion strains, locus YKL085W, strain MDH1 (second series), stronger effect = lower value 0.982 | S. cerevisiae deletion strains, locus YKL085W, strain MDH1, stronger effect = lower value 0.982 | S. cerevisiae deletion strains, locus YKL160W, strain elf1, stronger effect = lower value 1.01 | S. cerevisiae deletion strains, locus YKL190W, strain CNB1, stronger effect = lower value 1 | S. cerevisiae deletion strains, locus YKR001C, strain vps1, stronger effect = lower value 0.989 | S. cerevisiae deletion strains, locus YKR026C, strain gcn3, stronger effect = lower value 1 | S. cerevisiae deletion strains, locus YKR091W, strain srl3, stronger effect = lower value 1 | S. cerevisiae deletion strains, locus YLL001W, strain dnm1, stronger effect = lower value 1.02 | S. cerevisiae deletion strains, locus YLL026W, stronger effect = lower value 1.01 | S. cerevisiae deletion strains, locus YLL041C, strain sdh2, stronger effect = lower value 0.997 | S. cerevisiae deletion strains, locus YLR027C, strain aat2, stronger effect = lower value 1.01 | S. cerevisiae deletion strains, locus YLR039C, strain RIC1, stronger effect = lower value 1.07 | S. cerevisiae deletion strains, locus YLR058C, strain SHM2, stronger effect = lower value 1.01 | S. cerevisiae deletion strains, locus YLR102C, strain apc9, stronger effect = lower value 1.01 | S. cerevisiae deletion strains, locus YLR113W, strain HOG1, stronger effect = lower value 0.939 | S. cerevisiae deletion strains, locus YLR221C, strain rsa3, stronger effect = lower value 1 | S. cerevisiae deletion strains, locus YLR258W, strain gsy2, stronger effect = lower value 1 | S. cerevisiae deletion strains, locus YLR262C, strain YPT6 (second series), stronger effect = lower value 1 | S. cerevisiae deletion strains, locus YLR262C, strain YPT6, stronger effect = lower value 1.05 | S. cerevisiae deletion strains, locus YLR268W, strain sec22, stronger effect = lower value 0.981 | S. cerevisiae deletion strains, locus YLR320W, strain mms22, stronger effect = lower value 0.991 | S. cerevisiae deletion strains, locus YLR330W, strain CHS5, stronger effect = lower value 1.01 | S. cerevisiae deletion strains, locus YLR342W, strain FKS1 (second series), stronger effect = lower value 1.07 | S. cerevisiae deletion strains, locus YLR342W, strain FKS1, stronger effect = lower value 1.02 | S. cerevisiae deletion strains, locus YLR357W, strain rsc2, stronger effect = lower value 0.996 | S. cerevisiae deletion strains, locus YLR370C, strain arc18, stronger effect = lower value 1.01 | S. cerevisiae deletion strains, locus YLR371W, strain rom2, stronger effect = lower value 1.01 | S. cerevisiae deletion strains, locus YLR384C, strain iki3, stronger effect = lower value 1 | S. cerevisiae deletion strains, locus YLR418C, strain cdc73, stronger effect = lower value 0.99 | S. cerevisiae deletion strains, locus YML016C, strain PPZ1, stronger effect = lower value 1 | S. cerevisiae deletion strains, locus YML032C, strain rad52, stronger effect = lower value 1.01 | S. cerevisiae deletion strains, locus YML120C, strain ndi1, stronger effect = lower value 1 | S. cerevisiae deletion strains, locus YML124C, strain tub3, stronger effect = lower value 0.995 | S. cerevisiae deletion strains, locus YMR058W, strain fet3, stronger effect = lower value 1.02 | S. cerevisiae deletion strains, locus YMR078C, strain ctf18, stronger effect = lower value 1.02 | S. cerevisiae deletion strains, locus YMR125W, strain sto1, stronger effect = lower value 0.988 | S. cerevisiae deletion strains, locus YMR129W, stronger effect = lower value 0.986 | S. cerevisiae deletion strains, locus YMR205C, strain PFK2, stronger effect = lower value 1.02 | S. cerevisiae deletion strains, locus YMR223W, strain ubp8, stronger effect = lower value 0.913 | S. cerevisiae deletion strains, locus YMR231W, strain pep5, stronger effect = lower value 1.01 | S. cerevisiae deletion strains, locus YMR263W, strain SAP30, stronger effect = lower value 0.991 | S. cerevisiae deletion strains, locus YMR307W, strain GAS1, stronger effect = lower value 1.03 | S. cerevisiae deletion strains, locus YNL067W, strain RPL9B, stronger effect = lower value 0.988 | S. cerevisiae deletion strains, locus YNL071W, strain lat1, stronger effect = lower value 0.995 | S. cerevisiae deletion strains, locus YNL128W, strain TEP1, stronger effect = lower value 1.03 | S. cerevisiae deletion strains, locus YNL153C, strain GIM3, stronger effect = lower value 0.98 | S. cerevisiae deletion strains, locus YNL183C, strain NPR1, stronger effect = lower value 0.916 | S. cerevisiae deletion strains, locus YNL209W, strain ssb2, stronger effect = lower value 0.996 | S. cerevisiae deletion strains, locus YNL233W, strain BNI4, stronger effect = lower value 1 | S. cerevisiae deletion strains, locus YNL248C, strain rpa49, stronger effect = lower value 0.999 | S. cerevisiae deletion strains, locus YNL250W, strain rad50, stronger effect = lower value 1.01 | S. cerevisiae deletion strains, locus YNL271C, strain bni1, stronger effect = lower value 0.997 | S. cerevisiae deletion strains, locus YNL298W, strain CLA4, stronger effect = lower value 1.01 | S. cerevisiae deletion strains, locus YNL307C, strain MCK1, stronger effect = lower value 1.02 | S. cerevisiae deletion strains, locus YNL322C, strain KRE1 (second series), stronger effect = lower value 1 | S. cerevisiae deletion strains, locus YNL322C, strain KRE1, stronger effect = lower value 1.01 | S. cerevisiae deletion strains, locus YNR049C, strain mso1, stronger effect = lower value 0.999 | S. cerevisiae deletion strains, locus YNR052C, strain pop2, stronger effect = lower value 0.996 | S. cerevisiae deletion strains, locus YOL006C, strain TOP1, stronger effect = lower value 1 | S. cerevisiae deletion strains, locus YOL012C, strain htz1 0.612 | S. cerevisiae deletion strains, locus YOL147C, strain pex11, stronger effect = lower value 1 | S. cerevisiae deletion strains, locus YOR001W, strain rrp6, stronger effect = lower value 1 | S. cerevisiae deletion strains, locus YOR061W, strain CKA2, stronger effect = lower value 1.01 | S. cerevisiae deletion strains, locus YOR069W, strain VPS5, stronger effect = lower value 1 | S. cerevisiae deletion strains, locus YOR070C, strain gyp1, stronger effect = lower value 1 | S. cerevisiae deletion strains, locus YOR080W, strain dia2, stronger effect = lower value 1.01 | S. cerevisiae deletion strains, locus YOR083W, strain WHI5, stronger effect = lower value 1.01 | S. cerevisiae deletion strains, locus YOR106W, strain vam3, stronger effect = lower value 1.01 | S. cerevisiae deletion strains, locus YOR136W, strain idh2, stronger effect = lower value 1.01 | S. cerevisiae deletion strains, locus YOR144C, strain elg1, stronger effect = lower value 1 | S. cerevisiae deletion strains, locus YOR184W, strain ser1, stronger effect = lower value 1.03 | S. cerevisiae deletion strains, locus YOR231W, strain MKK1, stronger effect = lower value 0.951 | S. cerevisiae deletion strains, locus YOR265W, strain rbl2, stronger effect = lower value 1.01 | S. cerevisiae deletion strains, locus YOR270C, strain vph1, stronger effect = lower value 1.2 | S. cerevisiae deletion strains, locus YOR290C, strain snf2, stronger effect = lower value 0.991 | S. cerevisiae deletion strains, locus YOR316C, strain cot1, stronger effect = lower value 1.01 | S. cerevisiae deletion strains, locus YPL051W, strain arl3, stronger effect = lower value 1.02 | S. cerevisiae deletion strains, locus YPL055C, strain LGE1, stronger effect = lower value 0.984 | S. cerevisiae deletion strains, locus YPL078C, strain atp4, stronger effect = lower value 1.03 | S. cerevisiae deletion strains, locus YPL106C, strain sse1, stronger effect = lower value 0.975 | S. cerevisiae deletion strains, locus YPL240C, strain hsp82, stronger effect = lower value 0.995 | S. cerevisiae deletion strains, locus YPL241C, strain CIN2, stronger effect = lower value 1 | S. cerevisiae deletion strains, locus YPL256C, strain CLN2, stronger effect = lower value 1.02 | S. cerevisiae deletion strains, locus YPR119W, strain clb2, stronger effect = lower value 1.01 | S. cerevisiae deletion strains, locus YPR141C, strain kar3, stronger effect = lower value 1 | S. cerevisiae deletion strains, locus YPR163C, strain tif3, stronger effect = lower value 1 | S. cerevisiae deletion strains, locus YPR167C, strain met16, stronger effect = lower value 0.991 | S. cerevisiae deletion strains, strain wtn01, stronger effect = lower value 0.988 | S. cerevisiae strains, strain wild type, stronger effect = lower value 1.02
